# Experimental data taken from PubChem BioAssay AID2567 (National Center for Advancing Translational Sciences (NCATS), 2010).
# Records with an inconclusive call do not appear. Activity calls are given as the source filed them. Calls come from the whole dose curve; as a rule, active = well fitted antagonist curve with a large enough effect in the main read-out, with a control signal flat; inconclusive = small, poorly fitted or top-dose-only effect; inactive = no such curve, though single readings can be large or run the other way.
# Biological target: Neuropeptide S receptor (Homo sapiens) (UniProt Q6W5P4)
# Assay: Confirmation Concentration-Response Assay for Antagonists of the Neuropeptide S Receptor: Calcium Signal Transduction, SAR for Probe
# Conditions: CHO-NPSR cells, NPS-induced calcium fluorescence, FDSS; series mostly up to 19.3 µM; activity change, negative = inhibition: at the top concentration
# In short: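 Calcium flux was measured by kinetic fluorescence in dye-loaded CHO-NPSR cells, first after compound addition (210 s), then after NPS challenge (60 nM in stimulation reagent, 140 s). Hill-equation fitting gave AC50.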
# Chain of Neuropeptide S receptor (Homo sapiens) (Q6W5P4 whole entry, looked up): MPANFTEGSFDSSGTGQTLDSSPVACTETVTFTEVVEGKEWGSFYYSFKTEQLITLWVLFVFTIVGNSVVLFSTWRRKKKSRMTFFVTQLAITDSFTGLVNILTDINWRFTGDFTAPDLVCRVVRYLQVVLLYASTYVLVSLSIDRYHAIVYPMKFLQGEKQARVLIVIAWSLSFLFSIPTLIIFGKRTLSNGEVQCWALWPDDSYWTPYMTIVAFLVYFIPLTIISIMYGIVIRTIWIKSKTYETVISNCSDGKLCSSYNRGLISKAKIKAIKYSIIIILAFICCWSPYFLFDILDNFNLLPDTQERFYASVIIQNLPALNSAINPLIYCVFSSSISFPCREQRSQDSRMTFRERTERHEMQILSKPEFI
SMILES,"activity change, negative = inhibition",Potency
COc1ccc(C2c3c(nc(C)[nH]c3=O)Oc3ccc4ccccc4c32)cc1OC (stereo unspecified),-5.17% [at 50.9 µM] (inactive),
COc1ccc(C2c3ccc4ccccc4c3Oc3ncn(CCN4CCOCC4)c(=N)c32)cc1OC (stereo unspecified),,8.74 µM (active)
COc1ccc(C2C3=C(N=CN(CCN4CCOCC4)C3N)Oc3ccccc32)cc1OC (stereo unspecified),-2.32% [at 50.9 µM] (inactive),
CCOC(=O)c1ccc(-n2cnc3c(c2=N)C(c2cccc(OC)c2)c2c(ccc4ccccc24)O3)cc1 (stereo unspecified),,2.76 µM (active)
CCC(C)(CCN1CCOCC1)N(Cc1cc2ccccc2n(C)c1=O)C(=O)C1CCCCC1 (stereo unspecified),,0.11 µM (active)
N=C1c2ccccc2CN1c1ccc(N2CCOCC2)c(S(=O)(=O)Nc2ccc(Cl)cc2)c1,,1.41 µM (active)
COc1cccc(C2c3c(ncn(-c4ccc(F)cc4)c3=N)Oc3ccc4ccccc4c32)c1 (stereo unspecified),,3.48 µM (active)
COc1ccc(C2c3c(n(CCCc4ccccc4)cnc3=N)Oc3ccc4ccccc4c32)cc1OC (stereo unspecified),,5.52 µM (active)
OC(c1ccccc1)(c1ccccc1)c1cnc2ccccn12,-20.4% [at 50.9 µM] (inactive),
C[n+]1cc(C(O)(c2ccccc2)c2ccccc2)n2ccccc21,-13.9% [at 50.9 µM] (inactive),
COc1cccc(C2c3c(ncn(-c4ccc(C)cc4)c3=N)Oc3ccc4ccccc4c32)c1 (stereo unspecified),,3.48 µM (active)
CC1(C)O[C@@H]2C[C@H]3[C@@H]4C[C@H](F)C5=CC(=O)CC[C@]5(C)[C@H]4[C@@H](O)C[C@]3(C)[C@]2(C(=O)CO)O1,34.2% (inactive),
CC(C)Cc1nc(N2CCN(C(=O)c3ccccc3)CC2)c(C#N)c2c1CCC2,16% (inactive),
CN(C)C(=O)Oc1cccc([N+](C)(C)C)c1,20.5% (inactive),
CCSc1nc2c(c(=O)n1Cc1ccccc1)SC(C)C2 (stereo unspecified),-2.84% (inactive),
COc1ccc(C2c3ccccc3Oc3ncn(CCN4CCOCC4)c(=N)c32)cc1OC (stereo unspecified),,0.694 µM (active)

SMILES,"activity change, negative = inhibition",Potency
COc1ccc(C2c3c(ncn(CCc4ccccc4)c3=N)Oc3ccc4ccccc4c32)cc1OC (stereo unspecified),-81.6% [at 50.9 µM] (inactive),
COc1ccc(C(=O)N(Cc2ccco2)Cc2cccs2)c(O)c1,34.4% (inactive),
Cc1nnc(NC(=O)c2cccc(S(=O)(=O)N3CCc4ccccc43)c2)s1,23.8% (inactive),
Cc1nc2ccccn2c1P(=O)(c1ccccc1)c1ccccc1,-25.3% [at 50.9 µM] (inactive),
CCOC(=O)c1cnc(-n2nc(C)cc2C)nc1Nc1ccc(C)cc1,-19.5% (inactive),
COc1cccc(C2c3c(ncn(-c4ccc(C#N)cc4)c3=N)Oc3ccc4ccccc4c32)c1 (stereo unspecified),,5.52 µM (active)
Cn1cc(P(=O)(c2ccccc2)c2ccccc2)c2ccccc21,-17.3% [at 50.9 µM] (inactive),
CN(C)c1nc(=Nc2cccc(Cl)c2)ss1,5.52% (inactive),
COc1cccc(C2c3c(ncn(-c4cccc(C)c4)c3=N)Oc3ccc4ccccc4c32)c1 (stereo unspecified),,4.38 µM (active)
O=[N+]([O-])c1ccc(-c2nc(C(Cl)Cl)c3ccccc3n2)cc1,-23.4% (inactive),
C/C(=N\NC(=S)NC1CCCCC1)c1c(F)cccc1F,-22.3% (inactive),
COc1cccc2sc(Nc3nc(-c4ccccn4)cs3)nc12,,3.16 µM (active)
COc1cccc(C2c3c(ncn(-c4cccc(F)c4)c3=N)Oc3ccc4ccccc4c32)c1 (stereo unspecified),,0.22 µM (active)
COc1cccc(C2c3c(ncn(-c4ccccc4Br)c3=N)Oc3ccc4ccccc4c32)c1 (stereo unspecified),,5.52 µM (active)
O=P(c1ccccc1)(c1ccccc1)c1cnc2ccccn12,-12.3% [at 50.9 µM] (inactive),
